The full data set covers some 8,800 targets. This sample favours those with a hit. About 0.5% of all pairs of compound and target were hits.
Compound: O=C1NC(=O)C(c2cnc3ccccn23)=C1c1cn2c3c(cc(F)cc13)CN(C(=O)N1CCCCC1)CC2
Assay: log2 fold change, soluble protein after heating vs DMSO (PISA); higher = thermal stabilisation; K562 lysate, 10 uM; active = over 0.2 and 3.5 SD of the protein, either way, in both replicates (recomputed)
How it was run: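 Pellets of K562 cells were dounce-homogenised in PBS pH 7.4 with 1 mM MgCl2, and the crude extract was held at 1 mg/mL protein for a 30 min treatment with 10 μM compound. Aliquots were heated for 3 min over 48°C-58°C and pooled before NP-40 was added to 0.5% at 4°C. The supernatant from 21,000xg for 90 min was quantified by TMTpro 16plex LC-MS/MS with channel sums equalised. Values are reported from duplicates as log-two fold change in thermal stability relative to solvent controls.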

Chain of UniProt P14866 (P14866 whole entry, looked up): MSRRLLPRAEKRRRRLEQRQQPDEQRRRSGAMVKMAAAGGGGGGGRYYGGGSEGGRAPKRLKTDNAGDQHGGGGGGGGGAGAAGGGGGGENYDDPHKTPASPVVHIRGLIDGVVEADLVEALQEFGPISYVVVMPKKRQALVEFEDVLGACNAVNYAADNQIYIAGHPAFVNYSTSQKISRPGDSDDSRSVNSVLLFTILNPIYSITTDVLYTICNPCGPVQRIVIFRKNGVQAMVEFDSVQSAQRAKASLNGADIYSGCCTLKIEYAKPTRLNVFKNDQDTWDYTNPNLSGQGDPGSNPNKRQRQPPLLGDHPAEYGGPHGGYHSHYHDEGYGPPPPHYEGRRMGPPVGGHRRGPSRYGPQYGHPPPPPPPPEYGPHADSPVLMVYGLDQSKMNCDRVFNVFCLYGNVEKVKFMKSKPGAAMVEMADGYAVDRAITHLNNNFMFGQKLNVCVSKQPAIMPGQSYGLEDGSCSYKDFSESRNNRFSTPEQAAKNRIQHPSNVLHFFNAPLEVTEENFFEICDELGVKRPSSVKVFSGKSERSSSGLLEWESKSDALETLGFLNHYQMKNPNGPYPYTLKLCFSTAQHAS
Chain of UniProt Q7Z4H7 (Q7Z4H7 whole entry, looked up): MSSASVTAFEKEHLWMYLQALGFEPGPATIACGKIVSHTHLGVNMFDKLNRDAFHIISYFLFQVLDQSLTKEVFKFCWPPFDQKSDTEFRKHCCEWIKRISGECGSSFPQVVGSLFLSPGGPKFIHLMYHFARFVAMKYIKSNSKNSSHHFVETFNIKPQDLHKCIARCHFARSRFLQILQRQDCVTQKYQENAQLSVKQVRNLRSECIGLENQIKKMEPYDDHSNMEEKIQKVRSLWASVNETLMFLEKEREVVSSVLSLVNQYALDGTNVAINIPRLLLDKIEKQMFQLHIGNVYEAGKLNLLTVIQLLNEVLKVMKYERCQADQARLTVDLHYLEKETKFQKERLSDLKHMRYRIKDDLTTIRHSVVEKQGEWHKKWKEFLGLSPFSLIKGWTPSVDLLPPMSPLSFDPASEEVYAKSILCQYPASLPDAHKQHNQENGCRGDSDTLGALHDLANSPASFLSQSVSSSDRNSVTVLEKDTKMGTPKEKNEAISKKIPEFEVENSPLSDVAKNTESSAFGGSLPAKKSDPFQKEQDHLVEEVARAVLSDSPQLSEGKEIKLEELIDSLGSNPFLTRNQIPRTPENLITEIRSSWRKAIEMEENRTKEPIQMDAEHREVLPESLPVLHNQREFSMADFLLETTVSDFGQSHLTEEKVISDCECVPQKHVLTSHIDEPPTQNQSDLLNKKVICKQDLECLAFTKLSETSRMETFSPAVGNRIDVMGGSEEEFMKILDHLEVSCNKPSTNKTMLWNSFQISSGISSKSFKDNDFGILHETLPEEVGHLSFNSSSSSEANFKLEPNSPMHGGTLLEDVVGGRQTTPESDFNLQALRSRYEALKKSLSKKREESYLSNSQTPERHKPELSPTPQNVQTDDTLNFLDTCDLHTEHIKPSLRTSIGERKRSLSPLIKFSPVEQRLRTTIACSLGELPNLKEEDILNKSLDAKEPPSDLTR
Chain of UniProt Q13478 (Q13478 whole entry, looked up): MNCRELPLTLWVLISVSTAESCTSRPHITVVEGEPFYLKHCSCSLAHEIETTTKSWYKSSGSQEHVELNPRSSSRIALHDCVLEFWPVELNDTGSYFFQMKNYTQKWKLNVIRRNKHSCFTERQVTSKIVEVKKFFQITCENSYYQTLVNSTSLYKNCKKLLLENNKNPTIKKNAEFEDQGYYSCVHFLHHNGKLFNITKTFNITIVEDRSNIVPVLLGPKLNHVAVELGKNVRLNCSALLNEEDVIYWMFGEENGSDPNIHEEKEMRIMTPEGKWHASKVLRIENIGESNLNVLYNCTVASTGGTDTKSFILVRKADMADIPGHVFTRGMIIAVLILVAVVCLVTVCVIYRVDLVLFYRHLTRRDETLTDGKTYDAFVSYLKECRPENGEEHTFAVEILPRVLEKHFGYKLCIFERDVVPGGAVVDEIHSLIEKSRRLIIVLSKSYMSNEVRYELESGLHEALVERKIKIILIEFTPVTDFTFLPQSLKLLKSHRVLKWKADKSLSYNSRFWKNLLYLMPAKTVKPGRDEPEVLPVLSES
Chain of UniProt Q53GQ0 (Q53GQ0 whole entry, looked up): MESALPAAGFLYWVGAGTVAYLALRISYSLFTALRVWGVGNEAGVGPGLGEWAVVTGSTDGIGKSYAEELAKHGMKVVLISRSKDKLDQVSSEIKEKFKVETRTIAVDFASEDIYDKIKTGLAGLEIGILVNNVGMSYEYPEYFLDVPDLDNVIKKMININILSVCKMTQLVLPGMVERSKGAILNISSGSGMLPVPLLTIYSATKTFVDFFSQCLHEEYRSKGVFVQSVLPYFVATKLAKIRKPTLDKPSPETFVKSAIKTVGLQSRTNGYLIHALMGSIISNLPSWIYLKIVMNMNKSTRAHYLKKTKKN
Chain of UniProt Q99871 (Q99871 whole entry, looked up): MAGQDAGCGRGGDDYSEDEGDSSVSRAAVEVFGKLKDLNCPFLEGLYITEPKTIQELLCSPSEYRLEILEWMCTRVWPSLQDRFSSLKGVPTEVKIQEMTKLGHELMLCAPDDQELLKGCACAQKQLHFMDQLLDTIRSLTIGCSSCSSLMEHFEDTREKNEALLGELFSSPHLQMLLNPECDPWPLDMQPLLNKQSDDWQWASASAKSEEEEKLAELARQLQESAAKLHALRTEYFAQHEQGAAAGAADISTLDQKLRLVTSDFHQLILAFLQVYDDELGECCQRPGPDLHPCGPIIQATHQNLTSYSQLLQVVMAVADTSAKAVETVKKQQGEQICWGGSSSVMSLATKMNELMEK
Chain of UniProt P52655 (P52655 whole entry, looked up): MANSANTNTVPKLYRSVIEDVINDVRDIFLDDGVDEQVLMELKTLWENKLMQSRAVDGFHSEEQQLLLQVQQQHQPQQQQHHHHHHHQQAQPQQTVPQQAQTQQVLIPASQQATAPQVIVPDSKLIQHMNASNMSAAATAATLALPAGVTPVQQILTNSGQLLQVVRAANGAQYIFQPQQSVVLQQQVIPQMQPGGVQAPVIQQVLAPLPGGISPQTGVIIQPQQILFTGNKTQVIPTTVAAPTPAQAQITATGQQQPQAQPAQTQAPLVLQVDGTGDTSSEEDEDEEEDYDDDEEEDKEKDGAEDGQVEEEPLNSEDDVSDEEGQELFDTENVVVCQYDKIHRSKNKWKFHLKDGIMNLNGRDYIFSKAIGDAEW
Chain of UniProt O60547 (O60547 whole entry, looked up): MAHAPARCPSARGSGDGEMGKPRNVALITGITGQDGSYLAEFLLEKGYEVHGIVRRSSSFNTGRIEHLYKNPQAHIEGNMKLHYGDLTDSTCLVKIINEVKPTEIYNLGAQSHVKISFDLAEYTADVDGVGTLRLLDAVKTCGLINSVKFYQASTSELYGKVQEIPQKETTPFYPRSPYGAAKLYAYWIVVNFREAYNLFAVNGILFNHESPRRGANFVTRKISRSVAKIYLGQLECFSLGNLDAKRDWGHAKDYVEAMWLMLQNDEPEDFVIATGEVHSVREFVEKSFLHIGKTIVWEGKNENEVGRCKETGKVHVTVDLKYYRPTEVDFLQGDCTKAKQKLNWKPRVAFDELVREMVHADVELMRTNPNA
Chain of UniProt Q9NWZ3 (Q9NWZ3 whole entry, looked up): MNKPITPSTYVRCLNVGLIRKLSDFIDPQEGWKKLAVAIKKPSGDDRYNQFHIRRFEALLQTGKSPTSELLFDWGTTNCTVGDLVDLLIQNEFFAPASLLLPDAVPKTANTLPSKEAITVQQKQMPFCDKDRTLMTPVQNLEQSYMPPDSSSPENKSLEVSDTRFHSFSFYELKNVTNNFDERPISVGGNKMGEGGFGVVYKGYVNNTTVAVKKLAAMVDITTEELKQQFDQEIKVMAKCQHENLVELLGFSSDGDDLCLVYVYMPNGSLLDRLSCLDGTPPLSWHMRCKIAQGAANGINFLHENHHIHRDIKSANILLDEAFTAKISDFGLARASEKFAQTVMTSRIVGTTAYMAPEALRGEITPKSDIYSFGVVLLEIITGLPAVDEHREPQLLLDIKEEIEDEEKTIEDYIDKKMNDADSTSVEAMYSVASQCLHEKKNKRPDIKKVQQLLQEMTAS
Chain of UniProt Q9ULR0 (Q9ULR0 whole entry, looked up): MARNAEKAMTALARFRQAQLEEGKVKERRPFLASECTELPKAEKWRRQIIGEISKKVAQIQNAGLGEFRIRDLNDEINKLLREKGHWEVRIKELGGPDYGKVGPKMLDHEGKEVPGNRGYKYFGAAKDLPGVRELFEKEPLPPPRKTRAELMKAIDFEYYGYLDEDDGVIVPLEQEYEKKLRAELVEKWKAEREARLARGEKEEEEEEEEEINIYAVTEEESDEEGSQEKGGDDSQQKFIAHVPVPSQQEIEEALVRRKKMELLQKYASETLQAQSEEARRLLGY
Chain of UniProt P23677 (P23677 whole entry, looked up): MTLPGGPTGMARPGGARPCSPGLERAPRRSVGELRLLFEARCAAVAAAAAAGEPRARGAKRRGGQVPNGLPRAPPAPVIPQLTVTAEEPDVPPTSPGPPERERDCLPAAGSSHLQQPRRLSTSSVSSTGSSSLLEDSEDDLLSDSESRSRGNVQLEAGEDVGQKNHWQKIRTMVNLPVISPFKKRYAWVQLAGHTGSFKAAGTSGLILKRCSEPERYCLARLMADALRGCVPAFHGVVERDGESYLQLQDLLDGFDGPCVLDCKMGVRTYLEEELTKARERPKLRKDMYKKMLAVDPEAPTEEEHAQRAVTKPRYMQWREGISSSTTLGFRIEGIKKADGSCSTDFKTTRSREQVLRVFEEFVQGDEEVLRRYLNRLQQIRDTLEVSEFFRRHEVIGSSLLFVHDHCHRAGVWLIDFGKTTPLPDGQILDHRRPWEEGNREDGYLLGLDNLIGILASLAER

log2 fold change, inactive:
GTPBP2 (UniProt Q9BX10) -0.003
GMDS (UniProt O60547) -0.016
HSPA8 (UniProt E9PK54) -0.022
ILK (UniProt Q13418) 0.019
HNRNPUL2 (UniProt Q1KMD3) -0.023
KDM1A (UniProt O60341) -0.009
INF2 (UniProt Q27J81) 0.018
ITPKA (UniProt P23677) -0.101
INTS3 (UniProt Q68E01) -0.063
KBTBD4 isoform 2 (UniProt Q9NVX7) -0.023
HNRNPL (UniProt P14866) 0.028
HK1 isoform 2 (UniProt P19367) -0.002
HAUS8 (UniProt Q9BT25) 0.018
IMMT (UniProt Q16891) 0.016
HIST2H2AA3 (UniProt Q6FI13) 0.068
HAUS6 (UniProt Q7Z4H7) 0.007
ISY1 isoform 1 (UniProt Q9ULR0) -0.01
HLCS (UniProt P50747) 0.004
HSD17B12 (UniProt Q53GQ0) -0.078
HAUS7 isoform 2 (UniProt Q99871) -0.026
GTF2A1 (UniProt P52655) 0.052
IL18R1 (UniProt Q13478) 0.075
IRAK4 (UniProt Q9NWZ3) -0.106

Reference: the supplement of paper PMC10849652
